These results are taken from ChEMBL document CHEMBL3988442, “University of Dundee, Small-Polar-MMV Screening Library” (2021).

The campaign covered roughly 66,000 compounds. About 960 (1.5%) showed an effect of 50% or more. The sample as a whole holds a higher share of strong results than the screen did.

The assay relates to Trypanosoma brucei. Nature of the assay: Trypanosoma brucei 72 hour study. The format is functional, organism-based. Details: scale not given: in the data most compounds retested in dose-response had high values.

As to `Cc1ccc(C(=O)N2CCC3(CC2)COC(COc2cccnc2)C3)o1.O=C(O)C(F)(F)F` (centres undefined), the “Percent Effect” value (30 µM, 30.03 µM) worked out at 51.84%. For `Cc1ccc(C(=O)N2CCC3(CC2)COC(COc2ccccn2)C3)o1.O=C(O)C(F)(F)F` (centres undefined), the “Percent Effect” value (30.3 µM, […]) is 15.32%. The same measure, in the same setting: as for `CCOCC1CC2(CCN(C(=O)c3ccccn3)CC2)CO1.O=C(O)C(F)(F)F` (centres undefined), the figure is 13.92%. For the molecule `O=C(O)C(F)(F)F.O=C(c1ccccn1)N1CCC2(CC1)COC(COCC1CC1)C2` (centres undefined), the “Percent Effect” value (30 µM, 30.03 µM) is recorded as 39.74%. For the molecule `CCS(=O)(=O)N1CCC2(CC1)COC(COc1cccnc1)C2.O=C(O)C(F)(F)F` (centres undefined), the “Percent Effect” value (30.3 µM, […]) was found to be 1.349%. On the same count and under the same terms, as for `O=C(O)C(F)(F)F.O=C([C@H]1CCCO1)N1CCCC2(COCCN(c3ccccc3)C2)C1` (some centres undefined), the figure is -14.49%; as for `c1ccc(C(CC2CN(Cc3c[nH]cn3)CCO2)c2ccccc2)cc1` (centres undefined), 18.17%; as for `CC(=O)N1C[C@@H](c2ccsc2)[C@@H]2CN(Cc3ccccc3C)CC[C@@H]21`, -10.13%. Consider `CC(=O)N1CCCn2nc(CNC(=O)N3CCCCC3)cc2C1`, for which, where the note is “30 µM, 30.03 µM”, the “Percent Effect” value is on record as -45.6%. Same read-out and setting: the result for `COC(=O)NCc1cc2n(n1)CCCN(C(C)=O)C2` reads 54.27%; that for `CC(=O)N1CCCn2nc(CNS(=O)(=O)N3CCCCCC3)cc2C1`, -5.109%; that for `O=C(c1cccs1)N1CCC2(C1)c1ccccc1S(=O)(=O)N2CC1CC1` (centres undefined), 16.77%. Same read-out and setting: as for `CCCC(=O)NC(Cc1ccc(C)cc1)c1ccccn1` (centres undefined), the figure is -30.99%; as for `Cc1ccc(CC(NC(=O)CN(C)C2CC2)c2ccccn2)cc1` (centres undefined), 99.62%; as for `CSCC(=O)NC(Cc1ccc(C)cc1)c1ccccn1` (centres undefined), -45.46%. For the molecule `O=C(O)C(F)(F)F.c1csc(CN2C[C@H](OCC3CC3)[C@H]3COC[C@H]32)n1`, where the note is “30.3 µM, […]”, the “Percent Effect” value is listed as -56.8%.

As to `Cc1cc(C)n(C2CN(CC(O)c3cc(F)ccc3F)C2)n1` (centres undefined), the “Percent Effect” value reads like this: (30.3 µM, […]) 7.425%; (10 mM, 10 mM as filed; unlikely as a test dose) -39.98%.

In the case of `CCN1C(=O)CCC12CCCN(Cc1ccc(F)cc1)CC2.O=C(O)C(F)(F)F` (centres undefined), the “Percent Effect” value (30.3 µM, […]) is -27.1%. For `C[C@@H]1CN(C(=O)c2ccsc2)C[C@]12CCN(c1ccsc1)C2=O`, the “Percent Effect” value (30 µM, 30.03 µM) came out at 49.54%. `C[C@H]1CN(C(=O)N(C)C)C[C@@]12CCN(c1ccsc1)C2=O`: for the setting “30.3 µM, […]”, the “Percent Effect” value is -235.1%. Consider `C[C@@H]1CN(C(=O)NC2CC2)C[C@]12CCN(c1ccsc1)C2=O`, for which the “Percent Effect” value (30 µM, 30.03 µM) came to 50.13%. Consider `Cc1ccnn1CCC(=O)N1CCCC1c1cc2cccnc2[nH]1.Cl` (centres undefined), for which the “Percent Effect” value (30.3 µM, […]) is reported as -12.68%. For `Cc1cccc(CN2C[C@@H]3COC[C@]3(CNC(=O)c3ccno3)C2)n1.O=C(O)C(F)(F)F.O=C(O)C(F)(F)F`, under “30 µM, 30.03 µM”, the “Percent Effect” value came out at 26.49%. With `Cc1nc(N2CCCC2)ncc1-c1cc(O)nc(N2CCCCC2)n1`, the “Percent Effect” value (30.3 µM, […]) is listed as -25.67%. As for `Cc1nc(N2CCCC2)ncc1-c1cc(O)nc(N2CCCC2)n1`, under “30 µM, 30.03 µM”, the “Percent Effect” value is given as 64.4%. `Cc1nc(N2CCCCC2)ncc1-c1cc(O)nc(N2CCCCC2)n1`: the “Percent Effect” value (30.3 µM, […]) is given as -25.73%. Regarding `CCOCC1CN(S(=O)(=O)N(C)C)Cc2cnn(C)c21.O=C(O)C(F)(F)F` (centres undefined), the “Percent Effect” value (30 µM, 30.03 µM) was determined as 56.34%. Same read-out and setting: the result for `CCOCC1CN(S(=O)(=O)N(C)C)Cc2cnn(CC3CC3)c21.O=C(O)C(F)(F)F` (centres undefined) reads -18.48%; that for `CCOCC1CN(C(=O)c2cscn2)Cc2cnn(CC3CC3)c21` (centres undefined), -19.67%. As to `CCOCC1CN(C(=O)c2cnccn2)Cc2cnn(CC3CC3)c21.O=C(O)C(F)(F)F` (centres undefined), the “Percent Effect” value (30 µM, 30.03 µM) was 61.22%.

Consider `CCOCC1CN(S(=O)(=O)N(C)C)Cc2cnn(CC)c21.O=C(O)C(F)(F)F` (centres undefined), for which the “Percent Effect” value (30 µM, 30.03 µM) was -21.09%.

In the case of `CCOCC1CN(C(=O)c2cccn2C)Cc2cnn(CC3CC3)c21.O=C(O)C(F)(F)F` (centres undefined), the “Percent Effect” value (30 µM, 30.03 µM) is on record as 19.58%. Take `O=C(CC1CC1)N1CCN(Cc2cccnc2)c2ncccc2C1.O=C(O)C(F)(F)F.O=C(O)C(F)(F)F`: the “Percent Effect” value (30.3 µM, […]) is given as -18.28%. Same read-out and setting: as for `C1CCC(CN2Cc3nnn(CC4CC4)c3C(COCC3CC3)C2)C1.O=C(O)C(F)(F)F` (centres undefined), the figure is -7.314%; as for `CCCS(=O)(=O)N1C[C@H]2C[C@H](C(=O)N3CCN(C)CC3)[C@@H](C1)O2.O=C(O)C(F)(F)F`, 2.556%.

Consider `Cn1ccc(C(=O)NC2CCC23CCN(Cc2cnn(C)c2)CC3)c1.O=C(O)C(F)(F)F` (centres undefined), for which the “Percent Effect” value (30 µM, 30.03 µM) was -26.08%.

On to `O=C(c1cccnc1)N(Cc1ccncc1)C1CC1`, for which, under “30 µM, 30.03 µM”, the “Percent Effect” value is -21.55%. In the case of `O=C(Nc1cccnc1)N(Cc1ccccc1)C1CC1`, the “Percent Effect” value (30 µM, 30.03 µM) was found to be 60.16%. Same read-out and setting: as for `CC(C)CN(C(=O)Nc1cccnc1)C1CC1`, the figure is -2.145%. Still for that read-out and setting: as for `Fc1ccc(CNC2CCN(CCc3ccncc3)CC2)cc1F`, the figure is 6.927%; as for `Cc1ccc(CNC2CCN(CCc3ccncc3)CC2)cc1C`, 51.93%; as for `COc1ccc(CNC2CCN(CCc3ccncc3)CC2)cc1O`, 21.52%. As to `O=C(O)C(F)(F)F.O=C1CCCN1Cc1nnc2n1CCCN(Cc1ccco1)C2`, under “30.3 µM, […]”, the “Percent Effect” value is -37.98%. Consider `CC(C)(C)CC(=O)NCCn1nc(C2CCNC2)c2cccnc21.Cl` (centres undefined), for which the “Percent Effect” value (30.3 µM, […]) is listed as -18.41%. For the molecule `COCc1noc(Cn2c(=O)[nH]c3ccccc32)n1`, the “Percent Effect” value (30 µM, 30.03 µM) is on record as -41.22%.

As for `CCN1CCOCC12CCN(C(=O)Cc1ccccc1)CC2.O=C(O)C(F)(F)F`, for the setting “30 µM, 30.03 µM”, the “Percent Effect” value is listed as 60.57%.

On to `O=C(Cc1ccccc1)N1CCC2(CC1)COCCN2CC1CC1.O=C(O)C(F)(F)F`, for which the “Percent Effect” value (30 µM, 30.03 µM) came out at 11.75%. `CCN1CCOCC12CCN(C(=O)Cc1cccs1)CC2.O=C(O)C(F)(F)F`: for the setting “30.3 µM, […]”, the “Percent Effect” value was -18.12%.
